{"source": "PubChem BioAssay", "note": "Unmarked numbers belong to inactive results. The source made the active and inactive calls.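 How the source made its calls, unless noted: active means efflux inhibition above 0.42, the validation set average plus 4 SD; inconclusive means no clear call, values can overlap the other calls; inactive means the rest.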"}
{"system": "not listed separately", "experiment": "inhibitors of fungal efflux pumps CDR1, CDR2, MDR1, pilot screen, validation compound set, multiplex, phenotypic (AID 588506);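 further: Nile Red retained in cells so higher fluorescence means more efflux inhibition; 0 = negative control wells and 1 = enniatin B 25 µM full block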", "conditions": "S. cerevisiae pump-expressing triplex, Nile Red efflux flow cytometry; at 10 µM; active compounds read high; the pumps come from Candida albicans"}
{"compound": "Fc1ccc(-n2cc(CNCCc3ccccn3)c(-c3ccccc3Cl)n2)cc1", "efflux inhibition (fraction of control)": -0.17}
{"compound": "CO[C@@]1(NC(=O)Cc2cccs2)C(=O)N2C(C(=O)O)=C(COC(N)=O)CS[C@@H]21", "efflux inhibition (fraction of control)": 0.16}
{"compound": "N#CCC(N)=C(C#N)C#N", "efflux inhibition (fraction of control)": -0.02}
{"compound": "O=C(OCCN1CCOCC1)c1cccs1", "efflux inhibition (fraction of control)": 0.02}
{"compound": "CC(=O)c1cc2c(cc1NC(=O)c1ccco1)OCCO2", "efflux inhibition (fraction of control)": -0.04}
{"compound": "CC(C)NS(=O)(=O)c1ccc(OCC(=O)Nc2cccc(F)c2)cc1", "efflux inhibition (fraction of control)": 0.22}
{"compound": "COc1ccc2[nH]c(CN3CCN(CC(C)C)C(CCO)C3)c(C)c2c1", "note": "(stereo not drawn)", "efflux inhibition (fraction of control)": -0.06}
{"compound": "Cc1ccsc1C1NC(=O)c2ccccc2N1", "note": "(stereo not drawn)", "efflux inhibition (fraction of control)": -0.28}
{"compound": "Fc1ccc(NC(=S)Nc2ccccc2Cl)cc1", "efflux inhibition (fraction of control)": 0.37}
{"compound": "CCN1C(=O)C(CC(=O)Nc2ccc(F)cc2)N(Cc2ccco2)C1=S", "note": "(stereo not drawn)", "efflux inhibition (fraction of control)": -0.04}
{"compound": "Cc1ccc2c(c1C)NC(C(=O)O)C1CC=CC21", "note": "(stereo not drawn)", "efflux inhibition (fraction of control)": 0.15}
{"compound": "c1cc(-c2ccncc2)ccn1", "efflux inhibition (fraction of control)": -0.28}
{"compound": "NS(=O)(=O)c1ccc(CCNC(=O)C2CCCN2C(=O)OCc2ccccc2)cc1", "note": "(stereo not drawn)", "efflux inhibition (fraction of control)": 0.19}
{"compound": "CC(C)CN1CCN(Cc2cccn2-c2ccccn2)CC1CCO", "note": "(stereo not drawn)", "efflux inhibition (fraction of control)": "0.48 (active)"}
{"compound": "CC(C)COCC(CN(Cc1ccccc1)c1ccccc1)N1CCCC1", "note": "(stereo not drawn)", "efflux inhibition (fraction of control)": 0.16}
{"compound": "CS(=O)(=O)NCc1ccc(C(=O)NCc2ccccc2)cc1", "efflux inhibition (fraction of control)": -0.04}
{"compound": "COc1cc(NC(=S)NN2CCN(C)CC2)cc(OC)c1OC", "efflux inhibition (fraction of control)": -0.04}
{"compound": "CC(=O)[C@@H]1[C@@H](C(=O)c2ccc(C)cc2)[C@]2(C(=O)Nc3ccccc32)[C@H]2C=Cc3cc(F)ccc3N12", "efflux inhibition (fraction of control)": -0.03}
{"compound": "COC(=O)c1ccc(NC(=O)c2ccccc2SC)cc1", "efflux inhibition (fraction of control)": -0.26}
{"compound": "O=C(Nc1nc2ccccc2s1)c1ccc(F)cc1", "efflux inhibition (fraction of control)": -0.13}
{"compound": "CC(=O)N1c2ccccc2C(C)=CC1(C)C", "efflux inhibition (fraction of control)": -0.04}
{"compound": "CCC(=O)Oc1ccc(C(=O)Nc2ccc([N+](=O)[O-])cc2)cc1", "efflux inhibition (fraction of control)": -0.38}
{"compound": "C[C@]12CC[C@@H]3c4ccc(O)cc4CC[C@H]3[C@@H]1CC[C@@H]2O", "efflux inhibition (fraction of control)": "0.68 (active)"}
{"compound": "C=CCNc1nc2c(c(=O)n(C)c(=O)n2C)n1CC(=C)C", "efflux inhibition (fraction of control)": -0.38}
{"compound": "COc1ccc(CN2CCCCC2C(=O)Nc2ccc(OC)c(OCC(C)C)c2)cc1OC", "note": "(stereo not drawn)", "efflux inhibition (fraction of control)": -0.35}
{"compound": "Cn1cc(C2N3CC4(C)CN2CC(C)(C3)C4=O)c2ccccc21", "note": "(stereo not drawn)", "efflux inhibition (fraction of control)": -0.01}
{"compound": "Cc1ccc2nc(NC3=NC(CC(=O)O)C(=O)N3)nc(C)c2c1", "note": "(stereo not drawn)", "efflux inhibition (fraction of control)": 0.36}
{"compound": "Cc1ccc(C2CC(=O)C(C=NCCN3CCN(CC(=O)Nc4cc(C)cc(C)c4)CC3)=C(O)C2)cc1", "note": "(stereo not drawn)", "efflux inhibition (fraction of control)": -0.05}
{"compound": "NC(N)=NC(=O)Cc1c(Cl)cccc1Cl", "efflux inhibition (fraction of control)": -0.01}
{"compound": "O=C(CCSc1ccccc1)N1CCCC1", "efflux inhibition (fraction of control)": -0.15}
{"compound": "O=C(Nc1ccc(F)c([N+](=O)[O-])c1)c1ccc2c(c1)OCCO2", "efflux inhibition (fraction of control)": -0.01}
{"compound": "Nc1ccc2cn[nH]c2c1", "efflux inhibition (fraction of control)": 0.265}
{"compound": "CCN(CC)CC#CCOC(=O)C(O)(c1ccccc1)C1CCCCC1", "note": "(stereo not drawn)", "efflux inhibition (fraction of control)": 0.3}
{"compound": "CC(C)CN1CCN(Cc2ccc(C#CC(C)(C)O)cc2)CC1CCO", "note": "(stereo not drawn)", "efflux inhibition (fraction of control)": 0.34}
{"compound": "Cc1ccccc1NC(=O)NCCc1c[nH]c2ccccc12", "efflux inhibition (fraction of control)": 0.07}
{"compound": "C#CCN1C(=O)C(O)(c2c(C)[nH]c3ccccc23)c2ccccc21", "note": "(stereo not drawn)", "efflux inhibition (fraction of control)": -0.44}
{"compound": "Cc1ccc(S(=O)(=O)N2CCC(C(=O)N[C@@H](C)C(=O)NC3CCS(=O)(=O)C3)CC2)cc1", "note": "(stereo partly drawn)", "efflux inhibition (fraction of control)": 0.1}
{"compound": "CCNC(=O)c1c(N)sc2c1CCCCC2", "efflux inhibition (fraction of control)": 0.12}
{"compound": "COc1ccccc1C(=O)Oc1ccc2c(c1)O/C(=C\\c1ccncc1)C2=O", "efflux inhibition (fraction of control)": 0.17}
{"target": "ATP-binding cassette sub-family B member 6 (Homo sapiens) (UniProt Q9NP58)", "sequence (Q9NP58 whole entry, looked up)": "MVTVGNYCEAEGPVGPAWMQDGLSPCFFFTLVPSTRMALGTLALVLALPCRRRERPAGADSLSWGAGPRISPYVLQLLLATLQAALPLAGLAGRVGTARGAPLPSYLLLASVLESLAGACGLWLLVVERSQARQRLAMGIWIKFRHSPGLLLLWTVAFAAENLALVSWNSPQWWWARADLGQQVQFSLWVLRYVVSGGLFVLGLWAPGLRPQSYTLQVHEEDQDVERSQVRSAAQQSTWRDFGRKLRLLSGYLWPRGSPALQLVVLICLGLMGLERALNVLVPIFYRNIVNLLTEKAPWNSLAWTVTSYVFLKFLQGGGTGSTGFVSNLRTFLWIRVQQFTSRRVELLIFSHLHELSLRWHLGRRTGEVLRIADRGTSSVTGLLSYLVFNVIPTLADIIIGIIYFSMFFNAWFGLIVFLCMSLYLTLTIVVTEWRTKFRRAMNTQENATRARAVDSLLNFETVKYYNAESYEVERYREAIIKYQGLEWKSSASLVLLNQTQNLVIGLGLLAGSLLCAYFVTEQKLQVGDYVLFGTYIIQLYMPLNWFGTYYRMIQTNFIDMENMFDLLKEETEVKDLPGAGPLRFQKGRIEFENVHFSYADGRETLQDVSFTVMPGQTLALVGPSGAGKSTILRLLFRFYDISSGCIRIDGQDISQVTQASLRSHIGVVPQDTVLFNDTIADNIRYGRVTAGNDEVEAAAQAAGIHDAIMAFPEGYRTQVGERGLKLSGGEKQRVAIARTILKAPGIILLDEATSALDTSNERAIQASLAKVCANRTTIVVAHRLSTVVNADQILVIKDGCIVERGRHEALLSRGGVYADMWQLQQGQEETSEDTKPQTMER", "experiment": "ABCB6 transporter inhibitors, pilot screen, K562-ABCB6 cells, flow cytometry, validation set (AID 588550;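 active means inhibition above the screen-wide mean plus 3 SD, about 51%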;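 further: 0% = DMSO wells and 100% = benzethonium chloride 70 µM positive control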)", "conditions": "K562-ABCB6 porphyrin accumulation, 1 h, at 10 µM, active compounds read high", "units": {"inhibition": "%"}}
{"compound": "Fc1ccc(-n2cc(CNCCc3ccccn3)c(-c3ccccc3Cl)n2)cc1", "inhibition": -2}
{"compound": "CO[C@@]1(NC(=O)Cc2cccs2)C(=O)N2C(C(=O)O)=C(COC(N)=O)CS[C@@H]21", "inhibition": 14}
{"compound": "N#CCC(N)=C(C#N)C#N", "inhibition": -45}
{"compound": "O=C(OCCN1CCOCC1)c1cccs1", "inhibition": 1}
{"compound": "CC(=O)c1cc2c(cc1NC(=O)c1ccco1)OCCO2", "inhibition": 2}
{"compound": "CC(C)NS(=O)(=O)c1ccc(OCC(=O)Nc2cccc(F)c2)cc1", "inhibition": 7}
{"compound": "COc1ccc2[nH]c(CN3CCN(CC(C)C)C(CCO)C3)c(C)c2c1", "note": "(stereo not drawn)", "inhibition": 6}
{"compound": "Cc1ccsc1C1NC(=O)c2ccccc2N1", "note": "(stereo not drawn)", "inhibition": 6}
{"compound": "Fc1ccc(NC(=S)Nc2ccccc2Cl)cc1", "inhibition": 12}
{"compound": "CCN1C(=O)C(CC(=O)Nc2ccc(F)cc2)N(Cc2ccco2)C1=S", "note": "(stereo not drawn)", "inhibition": 7}
{"compound": "Cc1ccc2c(c1C)NC(C(=O)O)C1CC=CC21", "note": "(stereo not drawn)", "inhibition": -4}
{"compound": "c1cc(-c2ccncc2)ccn1", "inhibition": 4}
{"compound": "NS(=O)(=O)c1ccc(CCNC(=O)C2CCCN2C(=O)OCc2ccccc2)cc1", "note": "(stereo not drawn)", "inhibition": 11}
{"compound": "CC(C)CN1CCN(Cc2cccn2-c2ccccn2)CC1CCO", "note": "(stereo not drawn)", "inhibition": 16}
{"compound": "CC(C)COCC(CN(Cc1ccccc1)c1ccccc1)N1CCCC1", "note": "(stereo not drawn)", "inhibition": 8}
{"compound": "CS(=O)(=O)NCc1ccc(C(=O)NCc2ccccc2)cc1", "inhibition": -5}
{"compound": "COc1cc(NC(=S)NN2CCN(C)CC2)cc(OC)c1OC", "inhibition": 13}
{"compound": "CC(=O)[C@@H]1[C@@H](C(=O)c2ccc(C)cc2)[C@]2(C(=O)Nc3ccccc32)[C@H]2C=Cc3cc(F)ccc3N12", "inhibition": 2}
{"compound": "COC(=O)c1ccc(NC(=O)c2ccccc2SC)cc1", "inhibition": 1}
{"compound": "O=C(Nc1nc2ccccc2s1)c1ccc(F)cc1", "inhibition": 9}
{"compound": "CC(=O)N1c2ccccc2C(C)=CC1(C)C", "inhibition": 2}
{"compound": "CCC(=O)Oc1ccc(C(=O)Nc2ccc([N+](=O)[O-])cc2)cc1", "inhibition": 14}
{"compound": "C[C@]12CC[C@@H]3c4ccc(O)cc4CC[C@H]3[C@@H]1CC[C@@H]2O", "inhibition": 4}
{"compound": "C=CCNc1nc2c(c(=O)n(C)c(=O)n2C)n1CC(=C)C", "inhibition": 3}
{"compound": "COc1ccc(CN2CCCCC2C(=O)Nc2ccc(OC)c(OCC(C)C)c2)cc1OC", "note": "(stereo not drawn)", "inhibition": 4}
{"compound": "Cn1cc(C2N3CC4(C)CN2CC(C)(C3)C4=O)c2ccccc21", "note": "(stereo not drawn)", "inhibition": -4}
{"compound": "Cc1ccc2nc(NC3=NC(CC(=O)O)C(=O)N3)nc(C)c2c1", "note": "(stereo not drawn)", "inhibition": 6}
{"compound": "Cc1ccc(C2CC(=O)C(C=NCCN3CCN(CC(=O)Nc4cc(C)cc(C)c4)CC3)=C(O)C2)cc1", "note": "(stereo not drawn)", "inhibition": 13}
{"compound": "NC(N)=NC(=O)Cc1c(Cl)cccc1Cl", "inhibition": 18}
{"compound": "O=C(CCSc1ccccc1)N1CCCC1", "inhibition": 5}
{"compound": "O=C(Nc1ccc(F)c([N+](=O)[O-])c1)c1ccc2c(c1)OCCO2", "inhibition": 15}
{"compound": "Nc1ccc2cn[nH]c2c1", "inhibition": 32}
{"compound": "CCN(CC)CC#CCOC(=O)C(O)(c1ccccc1)C1CCCCC1", "note": "(stereo not drawn)", "inhibition": 8}
{"compound": "CC(C)CN1CCN(Cc2ccc(C#CC(C)(C)O)cc2)CC1CCO", "note": "(stereo not drawn)", "inhibition": 9}
{"compound": "Cc1ccccc1NC(=O)NCCc1c[nH]c2ccccc12", "inhibition": 10}
{"compound": "C#CCN1C(=O)C(O)(c2c(C)[nH]c3ccccc23)c2ccccc21", "note": "(stereo not drawn)", "inhibition": 3}
{"compound": "Cc1ccc(S(=O)(=O)N2CCC(C(=O)N[C@@H](C)C(=O)NC3CCS(=O)(=O)C3)CC2)cc1", "note": "(stereo partly drawn)", "inhibition": 13}
{"compound": "CCNC(=O)c1c(N)sc2c1CCCCC2", "inhibition": 2}
{"compound": "COc1ccccc1C(=O)Oc1ccc2c(c1)O/C(=C\\c1ccncc1)C2=O", "inhibition": -9}
